Sampled rows, rich in hits. Any-hit rate of the full collection: about 4.6%.
Peg3 promoter = Peg3 promoter activity inhibition; HeLa PEG-Prom luciferase reporter, luminescence, overnight; inhibition, % at 20 µM; 1.7% of 360,000 active; AID 588405;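 active means inhibition of at least 50% at 20 µM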
HIF-2a block = inhibitors of HIF-2a | 786-0 RCC cells HIF-2a reporter, luciferase luminescence, overnight | inhibition, % at 18.8 µM | 0.72% of 360,000 active | AID 624352;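 active means inhibition of the luminescence signal of 40% or more relative to plate controls, in a single-dose primary screen at 18.75 µM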
CF NFkB inh = inhibitors of cystic fibrosis induced NF-kB. KKLEB NF-kB-GFP reporter, PAF-induced, GFP fluorescence overnight. AID 588850. inhibition, % at 5 µM. 0.86% of 360,000 active;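 active means at least 50% inhibition at 5 µM, scaled per plate between neutral and stimulator controls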;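 further: PAF is a Pseudomonas aeruginosa culture filtrate used as stimulus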
ABHD5 PLIN5 PPI = blocks binding of human ABHD5 to perilipin-5; AID 602281; 0.78% of 360,000 active; Split G. princeps luciferase complementation, luminescence, 4 h; inhibition, % at 4 µM;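 active means inhibition above the mean inhibition across every tested compound plus 3 SD, cut at about 22% in these data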
Target sequence (Q00G26 whole entry, looked up): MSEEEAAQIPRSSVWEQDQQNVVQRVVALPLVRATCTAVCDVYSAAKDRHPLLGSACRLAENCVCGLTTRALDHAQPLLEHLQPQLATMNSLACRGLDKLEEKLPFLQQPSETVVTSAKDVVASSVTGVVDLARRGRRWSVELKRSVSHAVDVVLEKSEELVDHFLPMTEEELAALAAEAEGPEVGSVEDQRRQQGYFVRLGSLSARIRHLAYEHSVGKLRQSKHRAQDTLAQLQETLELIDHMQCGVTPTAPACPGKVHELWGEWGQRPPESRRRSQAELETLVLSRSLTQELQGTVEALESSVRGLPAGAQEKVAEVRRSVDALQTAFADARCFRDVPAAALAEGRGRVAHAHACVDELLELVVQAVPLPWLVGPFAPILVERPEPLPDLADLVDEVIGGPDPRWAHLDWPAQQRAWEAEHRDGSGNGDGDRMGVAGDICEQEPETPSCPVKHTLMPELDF
Target sequence (Q8WTS1 whole entry, looked up): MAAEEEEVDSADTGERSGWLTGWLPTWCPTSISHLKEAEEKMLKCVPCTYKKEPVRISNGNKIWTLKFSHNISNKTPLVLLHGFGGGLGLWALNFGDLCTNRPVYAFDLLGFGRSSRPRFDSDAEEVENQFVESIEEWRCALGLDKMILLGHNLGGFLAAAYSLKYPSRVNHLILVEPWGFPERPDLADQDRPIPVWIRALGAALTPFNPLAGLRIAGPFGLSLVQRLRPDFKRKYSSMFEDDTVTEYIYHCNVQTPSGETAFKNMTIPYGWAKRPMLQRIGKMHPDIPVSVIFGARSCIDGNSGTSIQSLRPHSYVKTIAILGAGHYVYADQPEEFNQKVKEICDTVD
KKLEB tox = reduces viability of KKLEB cystic fibrosis airway cells | 0.36% of 360,000 active | activity change (cytotoxicity), % at 5 µM | AID 602141 | KKLEB CF airway cells viability, ATPlite luminescence, overnight; hits give low values; cells stimulated with P. aeruginosa culture filtrate;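 active means corrected activity change at or below -50% at 5 µM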
Mdm2 MdmX PPI = human Mdm2/MdmX binding inhibition | O15151+Q00987 | SaOS-2 split-luciferase Mdm2/MdmX complementation, luminescence | inhibition, % at 8 µM | 3% of 330,000 active | AID 485346;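 active means inhibition of at least 50% at 8 µM in the primary screen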
ABHD5 PLIN5 conf = confirmation of human ABHD5-PLIN5 interaction inhibitors; inhibition, % at 4 µM; 67% of 2,200 active; shares compounds with ABHD5 PLIN5 PPI; biochemical ABHD5-PLIN5 interaction, luminescence; in the data active means inhibition above about 23%
HNF4 split-luc = counter-screen for ABHD5-PLIN5 inhibitors: HNF4 split-luciferase. shares compounds with ABHD5 PLIN5 PPI. AID 651674. inhibition, % at 4 µM. 77% of 2,200 active. HNF4 dimerization, luminescence, biochemical;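 active means mean inhibition across replicate wells exceeding the computed hit threshold, cut at about 13% in these data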;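 further: light from luciferase halves that rejoin when HNF4 fusion proteins dimerize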
A number is an active result; . = inactive; / = not tested or not shown.

SMILES	Peg3 promoter	HIF-2a block	CF NFkB inh	ABHD5 PLIN5 PPI	KKLEB tox	Mdm2 MdmX PPI	ABHD5 PLIN5 conf	HNF4 split-luc
CCCCCCCCSC1=CC(=O)C(OC)=C(OC)C1=O	93	.	63	65	.	/	100	104
CCOC(=O)c1c(NC(=O)/C=C/C(=O)O)sc(C)c1-c1ccc(C)c(C)c1	.	.	.	25	.	.	.	.
CN1C/C(=C\c2ccc(N3CCOCC3)cc2)C(=O)/C(=C/c2ccc(N3CCOCC3)cc2)C1	.	.	.	30	.	.	53	42
COc1ccc(C(=O)/C=C/c2ccccc2)c(O)c1	.	.	.	30	.	.	66	47
CC1(C)c2ccccc2N2CC(=O)NC21/C=C/c1ccco1 (stereo not drawn)	.	.	.	27	.	.	.	21
Cc1ccc(C(C)C)cc1OCC(=O)N1CCN(C(=O)c2ccco2)CC1	.	.	.	24	.	.	.	.
COC(=O)c1ccc2nc(C)cc(Nc3ccc(N(C)C)cc3)c2c1	.	.	.	.	.	.	/	/
N/C(=N\c1nc2ccccc2o1)NC(=O)c1ccccc1	.	.	.	.	.	.	/	/
COCCNC(=O)/C(C#N)=C/c1cccc(/C=C(\C#N)C(=O)NCCOC)c1	.	.	.	48	.	/	98	71
Oc1ccc2ccccc2c1/C=N/c1nccs1	.	.	.	.	.	.	/	/
CCC1C/C(=C\c2cccnc2)C(=O)/C(=C/c2cccnc2)C1 (stereo not drawn)	109	92	93	91	-66	/	102	100
COc1ccc(CNC(=O)CSCc2cccc(Cl)c2)cc1	.	.	.	68	.	.	.	.
S=C(NCCc1ccccn1)NC1CC2CCC1C2 (stereo not drawn)	.	.	.	62	.	.	.	.
Cn1cccc1/C=C1\CCC/C(=C\c2cccn2C)C1=O	.	.	.	48	.	.	.	40
COCCNC(=O)c1cc(-c2ccccc2)sc1N	/	.	/	28	/	/	.	.
O=[N+]([O-])/C=C/c1cn(Cc2ccc(F)cc2)c2ccccc12	53	.	.	57	.	.	92	68
CC(C)c1ccccc1NC(=O)COc1ccc(C(=O)NCCc2ccccc2)cc1	.	.	.	.	.	.	/	/
CCOCCCNc1nc(C)nc2c1nnn2Cc1c(F)cccc1Cl	.	.	.	.	.	.	/	/
COc1ccc(/C=C2\C(=O)ON=C2c2ccccc2)cc1	.	.	.	.	.	.	/	/
N#CC1C(=O)NC(=O)C(C#N)C12CCCC2 (stereo not drawn)	.	.	.	.	.	/	/	/
O=C1/C(=C/c2cccnc2)CC/C1=C\c1cccnc1	.	.	.	42	.	.	72	50
CN1CCC(C)(C(=O)Nc2cccc(Oc3ccccc3)c2)C1 (stereo not drawn)	.	.	.	.	.	/	/	/
COc1ccc(CCCN2CCC(CN3C(=S)NC[C@@H]3Cc3ccccc3)CC2)cc1OC	.	.	.	.	.	/	/	/
CC1CCC2(CC1)NC(=O)N(CC(=O)Nc1ccc(C(N)=O)cc1)C2=O (stereo not drawn)	.	.	.	.	.	.	/	/
CN(C)c1ccc(C=c2c3cc([N+](=O)[O-])ccc3n3c2cc(-c2ccccc2)[n+]3C)cc1	106	75	.	26	-52	/	101	48
SMILES	Peg3 promoter	HIF-2a block	CF NFkB inh	ABHD5 PLIN5 PPI	KKLEB tox	Mdm2 MdmX PPI	ABHD5 PLIN5 conf	HNF4 split-luc
CSc1ccc(Cl)c(C(=O)OCC(=O)NCc2ccco2)c1	.	.	.	34	.	.	.	18
CC(C)/C=C1\CC/C(=C\c2cccnc2)C1=O	.	.	.	39	.	.	75	58
COC(=O)C/C=N/N=C1/NC(=O)/C(=C/C(=O)O)S1	.	.	.	26	.	.	.	19
COc1ccc(/C=C/C(=O)c2c(O)ccc3c(C)cc(=O)oc23)cc1	.	.	.	47	.	.	65	55
NS(=O)(=O)c1cc(C(=O)OCC(=O)Nc2ccccc2[N+](=O)[O-])ccc1Cl	.	.	.	.	.	.	/	/
COc1ccccc1N1CCN(Cc2cc(=O)oc3cc(C)cc(C)c23)CC1	.	.	.	.	.	/	/	/
COc1ccc(/C=C\C(=O)c2c(O)ccc3c(C)cc(=O)oc23)cc1	.	.	.	47	.	.	61	44
O=S(=O)(Nc1cccc(-c2ccc3nncn3n2)c1)c1ccccc1F	.	.	.	.	.	.	/	/
C=C[C@@H](C)N(Cc1ccc(OC)cc1)S(=O)(=O)N(Cc1ccccc1)[C@H](C=C)C(C)C	.	.	.	.	.	.	/	/
COc1ccc(CNC(=O)CCCCCNc2nc(=S)[nH]c3ccccc23)cc1	.	.	.	.	.	.	/	/
O=C(CC1S/C(=N/N=C/c2c[nH]c3ccccc23)NC1=O)Nc1ccccc1 (stereo not drawn)	.	.	.	23	.	.	.	.
Cc1nc2ccccc2n1CCOc1ccccc1	.	.	.	.	.	.	/	/
CN1CCN(C2=Cc3ccccc3Sc3cc(F)ccc32)CC1	.	.	.	23	.	.	.	.
CSc1cccc(NC(=O)C2CCCN(S(C)(=O)=O)C2)c1 (stereo not drawn)	.	.	.	.	.	/	/	/
COc1cccc(-c2cnc3c(NC=O)cc(-c4ccoc4)cn23)c1	.	.	.	26	.	/	30	37
COc1cc(N(C)C)ccc1C=c1c2ccccc2n2c1cc(-c1ccccc1)[n+]2C	100	90	.	24	.	/	.	26
CCn1c2ccccc2c2cc(NC(=O)c3cc(OC)cc(OC)c3)ccc21	.	.	.	.	.	.	/	/
Cc1ccc(NCc2nc3ccccc3n2CCOc2ccccc2)cc1	.	.	.	26	.	.	.	.
O=C(Nc1ccnn1C1CCN(C2CCCC2)CC1)c1ccccc1	.	.	.	.	.	.	/	/
CSc1ccccc1NC(=O)CN(C)CC(=O)Nc1ccccc1C(F)(F)F	.	.	.	.	.	.	/	/
CSc1nc(=O)[nH]nc1Sc1ccccc1	.	.	.	33	.	/	48	53
CCOC(=O)C1CCN(C(=O)CCc2nnc3ccc(NCc4ccco4)nn23)CC1	.	.	.	51	.	.	.	.
CN(C)c1ccc(C=c2c3ccccc3n3c2c2c([n+]3C)CCCC2)cc1	102	93	.	29	.	/	28	36
COC(=O)C(C(=O)OC)C1C=CCN(C(C)=O)C1 (stereo not drawn)	.	.	.	.	.	/	/	/

Assay outcomes as filed in PubChem.
